According to PubChem BioAssay (NCI):
About 83,000 compounds went through this panel and 20% of them were active in at least one assay; those are over-represented in the sample as a whole.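 Treatment: one concentration, 48 hours, 96-well format. Scoring: percent growth, with anything below 10 considered active.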 Activity calls are given as the source filed them.

Tests used:
Test in all cases: NCI-60 one-dose screen, 48 h (100 = growth as untreated, 0 = no growth, -100 = all killed)
DU-145 prostate = settings: 10 µM unless noted
K-562 leukemia = settings: 10 µM unless noted
MALME-3M melanoma = settings: 10 µM unless noted
MDA-MB-231 breast = settings: 10 µM unless noted
RXF 393 renal = settings: 10 µM unless noted
SF-268 CNS = settings: 10 µM unless noted
SF-295 CNS = settings: 10 µM unless noted
UACC-257 melanoma = settings: 10 µM unless noted
M14 melanoma = settings: 10 µM unless noted
HCT-15 colon = settings: 10 µM unless noted
HT29 colon = settings: 10 µM unless noted
SNB-75 CNS = settings: 10 µM unless noted
U251 CNS = settings: 10 µM unless noted
PC-3 prostate = settings: 10 µM unless noted
SK-MEL-5 melanoma = settings: 10 µM unless noted
UACC-62 melanoma = settings: 10 µM unless noted
LOX IMVI melanoma = settings: 10 µM
SK-MEL-28 melanoma = settings: 10 µM unless noted
SNB-19 CNS = settings: 10 µM unless noted
SF-539 CNS = settings: 10 µM unless noted

Measured: growth

N=C(N)Sc1cccc[n+]1[O-]
active: LOX IMVI melanoma -30.9%
inactive: DU-145 prostate 35.5% | K-562 leukemia 33.2% | MALME-3M melanoma 22.2% | MDA-MB-231 breast 59.6% | RXF 393 renal 22.2% | SF-268 CNS 62.6% | SF-295 CNS 68.7% | UACC-257 melanoma 58% | M14 melanoma 18.4% | HCT-15 colon 32.8% | HT29 colon 50.3% | SNB-75 CNS 61.5% | U251 CNS 41.5% | PC-3 prostate 38.1% | SK-MEL-5 melanoma 56.2% | UACC-62 melanoma 23.2% | SK-MEL-28 melanoma 26.1%

Oc1ccc(Cl)cc1Cc1cc(Cl)ccc1O
active: SK-MEL-5 melanoma 9.09%
inactive: DU-145 prostate 38.2% | K-562 leukemia 21.1% | MALME-3M melanoma 16.3% | MDA-MB-231 breast 23.3% | RXF 393 renal 50.4% | SF-268 CNS 22.5% | SF-295 CNS 41.3% | UACC-257 melanoma 41.6% | M14 melanoma 25.2% | HCT-15 colon 13.7% | HT29 colon 86.3% | SNB-75 CNS 48.3% | SNB-19 CNS 41.5% | U251 CNS 34.8% | PC-3 prostate 23.9% | LOX IMVI melanoma 42.9% | SK-MEL-28 melanoma 35.6%

CC(C)Nc1ccc(Nc2ccc(NC(C)C)cc2)cc1
inactive: DU-145 prostate 63.1% | K-562 leukemia 24.6% | MALME-3M melanoma 35.8% | MDA-MB-231 breast 33.3% | RXF 393 renal 77.5% | SF-268 CNS 63.5% | SF-295 CNS 67.6% | UACC-257 melanoma 23.7% | M14 melanoma 72% | HCT-15 colon 92.9% | HT29 colon 26.9% | SNB-75 CNS 79.7% | SNB-19 CNS 28.6% | U251 CNS 16.9% | PC-3 prostate 38.8% | SK-MEL-5 melanoma 33.2% | UACC-62 melanoma 36.6% | LOX IMVI melanoma 39.9% | SK-MEL-28 melanoma 50.8%

Cc1cc(C(N)=O)cc(C)c1C(=O)OCCCl
inactive: DU-145 prostate 99.2% | K-562 leukemia 93.6% | MALME-3M melanoma 101% | MDA-MB-231 breast 105% | RXF 393 renal 117% | SF-268 CNS 95% | SF-295 CNS 99.7% | SF-539 CNS 101% | M14 melanoma 108% | HT29 colon 106% | SNB-75 CNS 100% | SNB-19 CNS 109% | U251 CNS 96.9% | PC-3 prostate 96.8% | SK-MEL-5 melanoma 101% | UACC-62 melanoma 102% | LOX IMVI melanoma 97.5% | SK-MEL-28 melanoma 110%

Fc1ccc(NCCS)cc1
inactive: DU-145 prostate 107% | K-562 leukemia 101% | MALME-3M melanoma 108% | MDA-MB-231 breast 102% | RXF 393 renal 108% | SF-268 CNS 102% | SF-539 CNS 103% | UACC-257 melanoma 102% | M14 melanoma 103% | HCT-15 colon 105% | HT29 colon 111% | SNB-75 CNS 80.4% | SNB-19 CNS 107% | PC-3 prostate 99.1% | UACC-62 melanoma 106% | LOX IMVI melanoma 91.7% | SK-MEL-28 melanoma 103%

CN=C(N)N/N=C(\C)c1ccc2c(c1)Cc1ccccc1-2
active: DU-145 prostate -85.9% | K-562 leukemia -81.5% | MALME-3M melanoma -85% | MDA-MB-231 breast -67.5% | RXF 393 renal -28.4% | SF-268 CNS -44.2% | SF-295 CNS -51.9% | UACC-257 melanoma -70.3% | M14 melanoma -96.1% | HCT-15 colon -81.4% | SNB-19 CNS -40% | U251 CNS -82.2% | PC-3 prostate -20.6% | SK-MEL-5 melanoma -100% | UACC-62 melanoma -80.2% | LOX IMVI melanoma -83.9% | SK-MEL-28 melanoma -98.4%

N=C1C=C(N)C(=O)c2ccccc21
active: DU-145 prostate -99.5% | K-562 leukemia -4.96% | MALME-3M melanoma -83.7% | MDA-MB-231 breast -12.5% | RXF 393 renal -97.1% | SF-268 CNS -68.4% | SF-539 CNS -95.8% | UACC-257 melanoma -77.2% | M14 melanoma -86.5% | HCT-15 colon -74.6% | HT29 colon -38.8% | SNB-75 CNS -99.1% | SNB-19 CNS -98.7% | U251 CNS -72.1% | PC-3 prostate -7.01% | SK-MEL-5 melanoma -96% | UACC-62 melanoma -95.8% | LOX IMVI melanoma -100% | SK-MEL-28 melanoma -96.5%

CC1=CC(=O)C=CC1(C)C(Cl)(Cl)Cl (centres undefined)
inactive: DU-145 prostate 124% | K-562 leukemia 107% | MALME-3M melanoma 91.2% | MDA-MB-231 breast 92.2% | RXF 393 renal 115% | SF-268 CNS 107% | SF-295 CNS 102% | UACC-257 melanoma 69.8% | M14 melanoma 97.8% | HT29 colon 83.1% | SNB-75 CNS 109% | SNB-19 CNS 92% | U251 CNS 83.1% | PC-3 prostate 92.9% | SK-MEL-5 melanoma 103% | UACC-62 melanoma 95.7% | LOX IMVI melanoma 93% | SK-MEL-28 melanoma 102%

CC12CCC(O)CC1=CCC1C2CCC2(C)C3=NN=CC3CC12 (centres undefined)
inactive: DU-145 prostate 122% | K-562 leukemia 61.1% | MALME-3M melanoma 98% | MDA-MB-231 breast 103% | RXF 393 renal 102% | SF-268 CNS 105% | SF-539 CNS 106% | UACC-257 melanoma 103% | M14 melanoma 99.7% | HT29 colon 99% | SNB-75 CNS 93.7% | SNB-19 CNS 103% | U251 CNS 101% | PC-3 prostate 103% | SK-MEL-5 melanoma 96.4% | UACC-62 melanoma 92.5% | LOX IMVI melanoma 100% | SK-MEL-28 melanoma 103%

C/C(=N\NC(=S)N1CC2CCC(CC2)C1)c1ccccn1
active: K-562 leukemia 3.3% | MALME-3M melanoma -1.66% | RXF 393 renal -7.47% | SF-539 CNS 3.7% | UACC-257 melanoma 5.97% | M14 melanoma -32.4% | HT29 colon 6.46% | U251 CNS 5.52% | PC-3 prostate -4.47% | SK-MEL-5 melanoma -68.3% | UACC-62 melanoma -36.7% | LOX IMVI melanoma 4.04%
inactive: DU-145 prostate 19.4% | MDA-MB-231 breast 15.7% | SF-268 CNS 15.5% | HCT-15 colon 18.4% | SNB-75 CNS 33.8% | SK-MEL-28 melanoma 37.9%

O=C1C=CC(=O)N1c1ccccc1
inactive: DU-145 prostate 109% | K-562 leukemia 52.6% | MALME-3M melanoma 101% | MDA-MB-231 breast 78.6% | RXF 393 renal 88.7% | SF-268 CNS 112% | SF-539 CNS 100% | UACC-257 melanoma 96.9% | M14 melanoma 94.2% | HT29 colon 103% | U251 CNS 94.1% | SK-MEL-5 melanoma 106% | UACC-62 melanoma 93.2% | SK-MEL-28 melanoma 117%

O=S(=O)(O)c1cnccn1
inactive: DU-145 prostate 110% | K-562 leukemia 106% | MALME-3M melanoma 108% | MDA-MB-231 breast 108% | RXF 393 renal 114% | SF-268 CNS 102% | SF-295 CNS 101% | SF-539 CNS 97.2% | M14 melanoma 100% | HCT-15 colon 103% | HT29 colon 94.7% | SNB-75 CNS 92.9% | SNB-19 CNS 104% | U251 CNS 102% | PC-3 prostate 82.6% | SK-MEL-5 melanoma 104% | UACC-62 melanoma 99.4% | LOX IMVI melanoma 98% | SK-MEL-28 melanoma 107%

NC(=S)N/N=C\c1nccc2c(N)cccc12
active: MALME-3M melanoma 3.21% | SF-268 CNS 8.21% | SF-295 CNS -15.5% | UACC-257 melanoma 7.45% | M14 melanoma -34.8% | UACC-62 melanoma -29% | LOX IMVI melanoma 5.29%
inactive: DU-145 prostate 11% | K-562 leukemia 14.2% | MDA-MB-231 breast 49% | RXF 393 renal 35.8% | HT29 colon 37.9% | SNB-75 CNS 13.6% | SNB-19 CNS 30.1% | U251 CNS 17.8% | PC-3 prostate 46.6% | SK-MEL-5 melanoma 10.8% | SK-MEL-28 melanoma 44.6%

CC(C)c1ccc(Nc2n[nH]c(=S)s2)cc1
inactive: DU-145 prostate 104% | K-562 leukemia 95.5% | MALME-3M melanoma 102% | MDA-MB-231 breast 89.1% | RXF 393 renal 109% | SF-268 CNS 107% | SF-295 CNS 90.4% | SF-539 CNS 104% | M14 melanoma 93.5% | HCT-15 colon 99.8% | HT29 colon 76.1% | SNB-75 CNS 92.3% | SNB-19 CNS 99.1% | PC-3 prostate 93.6% | SK-MEL-5 melanoma 101% | UACC-62 melanoma 99% | LOX IMVI melanoma 101% | SK-MEL-28 melanoma 112%

CCC1CCCCN1C(=S)N/N=C(\C)c1ccccn1 (centres undefined)
inactive: DU-145 prostate 20.3% | K-562 leukemia 12.3% | MDA-MB-231 breast 21.5% | SF-295 CNS 13% | HCT-15 colon 27.3% | SNB-75 CNS 16.1% | SNB-19 CNS 16.2% | SK-MEL-28 melanoma 28%
active: MALME-3M melanoma -13.2% | RXF 393 renal 0.202% | SF-268 CNS 1.82% | UACC-257 melanoma 0% | M14 melanoma 0.97% | HT29 colon -19.5% | SK-MEL-5 melanoma -61.5% | UACC-62 melanoma -39.8% | LOX IMVI melanoma 6.45%

OC(c1cc(C23CC4CC(CC(C4)C2)C3)nc2c(Cl)cc(Cl)cc12)C1CCCCN1 (centres undefined)
active: DU-145 prostate -93.6% | K-562 leukemia -67% | MALME-3M melanoma -16.3% | MDA-MB-231 breast -62.2% | RXF 393 renal -91.4% | SF-268 CNS -86.9% | SF-539 CNS -76.9% | UACC-257 melanoma -69.1% | M14 melanoma -85.6% | HCT-15 colon -65.7% | HT29 colon -89.8% | SNB-75 CNS -82% | U251 CNS -88.5% | PC-3 prostate -84.5% | SK-MEL-5 melanoma 9.05% | UACC-62 melanoma -44.1% | LOX IMVI melanoma -51.2% | SK-MEL-28 melanoma -79.8%

O=[N+]([O-])c1cc(-c2ccccc2)c(O)c([N+](=O)[O-])c1
inactive: DU-145 prostate 107% | K-562 leukemia 68.9% | MALME-3M melanoma 120% | MDA-MB-231 breast 71.3% | RXF 393 renal 99.1% | SF-268 CNS 79% | SF-539 CNS 84.7% | UACC-257 melanoma 94.9% | M14 melanoma 101% | HCT-15 colon 79.4% | HT29 colon 92.4% | SNB-75 CNS 74.3% | U251 CNS 84.2% | PC-3 prostate 78.3% | SK-MEL-5 melanoma 29.2% | UACC-62 melanoma 32% | LOX IMVI melanoma 82.9% | SK-MEL-28 melanoma 66.2%

Cc1oc2c(C)c3oc(=O)cc(C)c3cc2c1CCl
inactive: DU-145 prostate 72.8% | K-562 leukemia 59% | MALME-3M melanoma 95.8% | MDA-MB-231 breast 81.7% | RXF 393 renal 83.6% | SF-268 CNS 75.9% | SF-295 CNS 87% | UACC-257 melanoma 88.9% | M14 melanoma 93.2% | HCT-15 colon 91.8% | SNB-19 CNS 81.5% | U251 CNS 82.9% | PC-3 prostate 91% | SK-MEL-5 melanoma 77.6% | UACC-62 melanoma 44.3% | LOX IMVI melanoma 56.6% | SK-MEL-28 melanoma 93.3%
